# Experimental data: PubChem BioAssay
# Biological target: Calmodulin-1 (Homo sapiens) (UniProt P0DP23)
# Experiment: calcium-bound CALM1 binders on microarrays, profiling panel, artefact control for SMM control-protein annotation, biochemical, small-molecule microarray, Cy5-labelled CALM1, plus calcium (AID 1112);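 further: score merges spot fluorescence with signal to noise from triplicate slides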
# Details: Cy5-CALM1 binding fluorescence, higher = more signal
row,SMILES,composite z-score
1,CC[C@H]1C2=C3C(CC[C@H]4C(OCc5ccc(F)cc5C(F)(F)F)OC[C@](C)([C@@H]34)N(C(=O)OC(C)(C)C)C2)C(COC(C)=O)C1COC(C)=O (stereo not given in full),1.15
2,[N-]=[N+]=NCc1ccccc1[C@H]1OC(c2ccc(OCCCO)cc2)=N[C@@]1(CCS(=O)(=O)c1ccccc1)C(=O)NCCN1CCOCC1,0.593
3,C=C(CCCC)/C(=C/C[C@@H](OC(C)=O)c1ccc(OCCO)cc1)c1cc(C(=O)OC)ccc1OC,-0.95
4,O=C1C2C=CC(C(O)c3ccccn3)N(Nc3ccc([N+](=O)[O-])cc3)C2C(=O)N1c1ccccc1 (stereo not given),0.897
5,CCN1C(=O)C2CC(=O)C3C(CN(S(=O)(=O)c4ccc(C)cc4)C3c3ccc(C)cc3)C2C1=O (stereo not given),0.495
6,COC(=O)C1=CC(CCCO)=CC(c2ccc(CN3CCCC3)cc2)N(C)C=C1C(=O)OC (stereo not given),0.316
7,CCOC(=O)C[C@H]1[C@H](OC(=O)c2cc3ccccc3oc2=O)[C@@H](NC(=O)c2ccc(-c3ccccc3)cc2)c2cc(OCCCO)ccc2N1C(=O)Cc1ccc(OC)cc1,-0.273
8,C=CCNC(=O)[C@H]1[C@@H]2C(=O)O[C@@H](c3ccccc3)[C@@H](c3ccccc3)N2[C@@H](c2ccc(OCCO)cc2)[C@]12C(=O)N(C(=O)OCCOC)c1ccc(C#CCNC(N)=O)cc12,0.152
9,O=C1C[C@@](C(=O)NCC(F)(F)F)(c2ccc([N+](=O)[O-])cc2)[C@@H](c2ccc(CO)cc2I)N1CC12CC3CC(CC(C3)C1)C2,0.149
10,COc1cc2c(cc1O)C(C)N(Cc1sc3ccccc3c1Cl)CC2 (stereo not given),0.869
11,CCCCCCCCCCC(O)C1C=CC2C(=O)N(C)C(=O)C2N1Nc1ccccc1 (stereo not given),1.19
12,COC(=O)[C@@]1(Cc2ccccc2)[C@H]2c3cc(C(=O)N(C)C)n(Cc4ccc(Cl)c(C(F)(F)F)c4)c3C[C@H]2CN1C(=O)c1ccccc1,1.06
13,COC(=O)[C@@]1(Cc2ccc(F)cc2)[C@H]2c3cc(C(=O)N4CCCC4)n(CCc4c[nH]c5cc(F)ccc45)c3C[C@H]2CN1C(=O)c1ccccc1,1.2
14,C=CCNC(=O)[C@@H]1[C@H]2C(=O)O[C@H](c3ccccc3)[C@H](c3ccccc3)N2[C@H](c2ccc(OCCO)cc2)[C@@]12C(=O)Nc1ccc(C#CC3=CCCCC3)cc12,0.107
15,C=CCOC(=O)[C@H]1[C@@H]2C(=O)O[C@@H](c3ccccc3)[C@@H](c3ccccc3)N2[C@@H](c2ccc(OCCOC(=O)[C@H]3C[C@H]4C(=O)NCC(=O)N4[C@H]3c3ccc(O)cc3)cc2)[C@]12C(=O)Nc1ccccc12,-0.237
16,CO[C@H]1O[C@H](CO)[C@@H](OC(=O)Nc2cccc(F)c2)[C@H](OC(=O)c2cc3ccccc3[nH]2)[C@H]1OC(=O)c1cc2ccccc2[nH]1,0.0008
17,O=C1O[C@@H](c2ccccc2)[C@@H](c2ccccc2)N2[C@@H](c3ccccc3OCCO)[C@]3(C(=O)Nc4ccc(C#CC5(O)CCCCCC5)cc43)[C@@H](C(=O)N3CCCCCCC3)[C@H]12,1.82
18,CCCCCCc1nc(Cc2cc(OC)c(OC)c(OC)c2)c(C)c2c1[Si](C(C)C)(C(C)C)OC2,-0.128

row,SMILES,composite z-score
1,[N-]=[N+]=NCc1ccccc1[C@H]1OC(c2ccc(OCCCO)cc2)=N[C@@]1(CCS(=O)(=O)c1ccccc1)C(=O)O,-0.331
2,COc1ccc(NN2C(C(O)c3ccc(F)cc3)C=CC3C(=O)N(C4CCCCC4)C(=O)C32)cc1 (stereo not given),0.722
3,CC1C2C(CCCO)=CC(C3C(=O)N(C)C(=O)C23)N1Cc1cccc(OC(F)(F)F)c1 (stereo not given),0.841
4,CCOC(=O)C1=C[C@@H](C(C)(C)C)N(S(=O)(=O)c2ccc(C)cc2)[C@H]1c1ccc(OC)cc1,0.577
5,Cc1ccc(N2C(=O)c3ccccc3[C@@H](C(=O)NCCN3CCOCC3)[C@@H]2c2ccc(CO)cc2)nc1,0.609
6,O=C(N1CCOCC1)[C@]1(CCS(=O)(=O)c2ccccc2)N=C(c2ccc(OCCCO)cc2)O[C@@H]1c1ccccc1,1.14
7,C=CCC(OC(C)=O)[C@@H]1[C@@H](N(Cc2ccc(-c3ccccc3)cc2)C(=O)Cc2ccc(OC)cc2)c2cc(OCCCO)ccc2N1C(=O)Cc1ccc(OC)cc1 (stereo not given in full),0.7
8,C=C(COC)C(=O)CC[C@H](OC(C)=O)c1ccccc1OCCO,-1.1
9,COc1cc(CO)cc(I)c1O[C@H]1C=C(C(=O)NCCO)C[C@@H](N(CCN2CCOCC2)C(=O)C2CCCO2)[C@@H]1O (stereo not given in full),-0.671
10,CC(C)(C)OC(=O)CC[C@@]1(C(N)=O)N=C(c2ccc(OCCCO)cc2)O[C@@H]1c1ccccc1CN=[N+]=[N-],1.9
11,[N-]=[N+]=NCc1ccccc1[C@H]1OC(c2ccc(OCCCO)cc2)=N[C@@]1(Cc1ccccc1N=[N+]=[N-])C(=O)N1CCOCC1,0.642
12,CN(C)CCCCCCNC(=O)[C@@H]1C[C@@H]2C(=O)N[C@@H](CCCC[N+](C)(C)C)C(=O)N2[C@@H]1c1cccc(OCCO)c1,-0.327
13,CCCCC(=C=CC[C@@H](O)c1ccccc1OCCO)C[C@@H](O)c1ccccn1,-0.669
14,CC1C2C(CCCO)=CC(C3C(=O)N(C(N)=O)C(=O)C23)N1Cc1cccc(OC(F)(F)F)c1 (stereo not given),0.41
15,C=CCC(OC(C)=O)[C@@H]1[C@@H](N(Cc2ccc(-c3ccccc3)cc2)C(=O)Cc2ccc(OC)cc2)c2cc(OCCCO)ccc2N1C(=O)c1ccc2ccccc2c1 (stereo not given in full),0.335
16,COc1cc(Cc2cc3c(c(-c4ccccc4)n2)[Si](C(C)C)(C(C)C)OC3)cc(OC)c1OC,-0.0062
17,O=C1N(Cc2ccccc2)Cc2ccccc2C[C@@]12COC(c1ccc(OCCCO)cc1)=N2,0.519
